CHO-K1 Ca antag: nonselective inhibitor or artifact in parental CHO-K1 cells; AID 602250; 360,000 compounds, 0.6% hits; inhibition, % at 3 µM; ATP-induced calcium, Fluo-8 fluorescence;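 active = inhibition above a per-plate cutoff, the plate's mean sample inhibition plus 3 SD, cut at about 24% in these data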;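 also: 0% = DMSO plus EC80 ATP and 100% = DMSO alone without ATP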
CHRM1 antagonist: antagonists of human M1 muscarinic receptor; P11229; CHO-K1 hM1, Fluo-8 calcium fluorescence, ACh EC80 antagonist; inhibition, % at 3 µM; 360,000 compounds, 1.3% hits;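 active = percent inhibition above its own plate's cutoff, namely the mean of that plate's compound wells plus 3 SD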;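 also: peak over basal fluorescence ratio during 140 s after agonist addition; 0% = ACh EC80 plus DMSO and 100% = DMSO alone without agonist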
Target sequence (P11229 whole entry, looked up): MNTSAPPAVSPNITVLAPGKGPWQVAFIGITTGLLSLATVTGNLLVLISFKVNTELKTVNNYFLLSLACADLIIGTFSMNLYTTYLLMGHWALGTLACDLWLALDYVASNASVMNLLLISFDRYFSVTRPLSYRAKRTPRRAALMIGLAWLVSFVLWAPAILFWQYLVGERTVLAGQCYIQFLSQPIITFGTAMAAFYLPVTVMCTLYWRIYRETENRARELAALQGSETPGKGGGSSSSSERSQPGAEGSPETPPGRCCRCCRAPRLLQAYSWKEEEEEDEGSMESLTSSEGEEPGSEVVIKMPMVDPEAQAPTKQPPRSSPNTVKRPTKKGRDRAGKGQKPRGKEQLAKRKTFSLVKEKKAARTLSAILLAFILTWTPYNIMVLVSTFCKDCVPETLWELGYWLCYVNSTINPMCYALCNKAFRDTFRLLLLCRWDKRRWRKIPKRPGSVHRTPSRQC
M1 PAM parental: nonselective activator or artifact in parental CHO-K1 calcium assay; ATP EC20, Fluo-8 calcium fluorescence; 0% at ATP EC20, 100% at ATP max; activation, % at 3 µM; 360,000 compounds, 0.02% hits; AID 602247;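 active = activation above the run cutoff, the mean activation of all test compounds plus 3 SD, cut at about 40% in these data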;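 also: peak over basal fluorescence ratio in a 140 s read after ATP addition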
CHRM1 agonist: agonists of human M1 muscarinic receptor; P11229; CHO-K1 hM1, Fluo-8 calcium fluorescence, agonist mode; 0% DMSO, 100% acetylcholine EC100; activation, % at 3 µM; 360,000 compounds, 0.33% hits; AID 588814;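 active = activation above the run's mean compound activation plus 3 SD, cut at about 16% in these data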;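 also: peak over basal fluorescence ratio within a 140 s kinetic read after compound addition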
CHO-K1 Ca ag: counter-screen for M1 agonists: effect in parental CHO-K1 cells. Fluo-8 calcium fluorescence; scaled to maximal ATP response, vehicle zero. activation, % at 3 µM. 360,000 compounds, 0.48% hits; in the data active = activation above about 15%;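 also: untransfected CHO-K1 host cells lacking M1 receptor as counterscreen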
CHRM1 PAM: human CHRM1 positive allosteric modulation | P11229 | CHO-K1 hM1, Fluo-8 calcium fluorescence, ACh EC20; 0% = ACh EC20, 100% = maximal ACh | activation, % at 3 µM | 360,000 compounds, 0.088% hits | AID 588819; in the data active = activation above about 19%, passing the limit was not always enough
* hit, by the source's call; ! = a repeat was not active. Only some compounds are listed: those with a hit (about 2.4% of all), similar ones and a draw of the others.

SMILES | CHO-K1 Ca antag | CHRM1 antagonist | M1 PAM parental | CHRM1 agonist | CHO-K1 Ca ag | CHRM1 PAM
Cc1nnc2ccc(-c3ccc(NS(=O)(=O)c4ccc(Cl)s4)cc3)nn12 | -18 | 8 | 12 | -2 | 3 | -3
CCN(CC)c1ccc(S(=O)(=O)N(CC)CC)cc1NC(=O)c1cccnc1 | -6 | 12 | 6 | -3 | 3 | 2
Cc1occc1-c1nnc(SCC(=O)Nc2nc(C(C)(C)C)cs2)o1 | 30* | 51* | -10 | -1 | 11 | -24
O=[N+]([O-])c1cc(S(=O)(=O)NCCCN2CCOCC2)ccc1Cl | -4 | -3 | 19 | -4 | 0 | 3
Cc1cc(NC(=O)COC(=O)C2CC(=O)N(c3cccc(Cl)c3)C2)no1 (centres undefined) | -7 | -3 | -3 | 1 | 1 | 31*
CC[C@@H](C)[C@@H]1CN([C@@H](CN2CCC[C@H]2CN2C(N)=NC[C@H]2CC(C)C)C(C)C)C(=N)N1CCc1ccc(Cl)c(Cl)c1 | -1 | 32 | 14 | -11 | 0 | -27
CCCCC(=O)NC1(C(F)(F)F)NC(=O)N(Cc2ccccc2)C1=O (centres undefined) | -22 | -3 | 6 | -4 | 1 | 6
CCOC(=O)Cn1c(-c2ccccc2)cc(SC)c(C#N)c1=O | 13 | 52* | 13 | -8 | 1 | -27
CC1=C(C(=O)c2ccccc2)C(c2cccc([N+](=O)[O-])c2)NC(=S)N1 (centres undefined) | -11 | 2 | 4 | -6 | 1 | -1
O=C(COc1c(F)c(F)cc(F)c1F)NC(=O)NC1CCCC1 | -4 | 31* | 17 | -6 | 0 | -21
CCC1(CC)NC(=O)N(CC(=O)OC(C)C(=O)Nc2ccccc2OC)C1=O (centres undefined) | 1 | -6 | 10 | -1 | 1 | 5
O=C1NN=C2CCCCCC12 (centres undefined) | -3 | 0 | 12 | 0 | 0 | 6
Cc1cccc(Cn2c(N3CCCCC3C)nc3c2c(=O)[nH]c(=O)n3C)c1 (centres undefined) | 2 | 32* | 3 | -10 | 0 | -28
COc1ccc(-c2c[n+]3c(n2-c2ccccc2)CCCCC3)cc1 | -3 | 7 | 16 | -11 | 0 | -1
O=C(Nc1cccc(-c2nc3ccccc3o2)c1)c1ccc(N2C(=O)C3C4C=CC(C4)C3C2=O)cc1 (centres undefined) | -7 | 37* | 18 | 1 | 3 | -11
CCN1CC=C2C(C1)C(c1ccc(Cl)s1)C(C#N)=C(N)C2(C#N)C#N (centres undefined) | -2 | 3 | 3 | 1 | 4 | -4
Cc1ccc(-c2nc(P(=O)(c3ccccc3)c3ccccc3)c(N3CCOCC3)o2)cc1 | -3 | -10 | 17 | -5 | 0 | 10
CN1CCN(Cc2cn[nH]c2-c2ccc(F)cc2F)[C@@H](c2ccccc2)C1 | 0 | 21* | -3 | 46* | 0 | -28
Nc1nc(CN2CCC(Cc3ccccc3)CC2)nc(Nc2ccccc2)n1 | -2 | 31* | 2 | -5 | 1 | -15
Oc1ccc2ccccc2c1CN1CCN(C/C=C/c2ccccc2)CC1 | -4 | 77* | 15 | -7 | 0 | -30
COc1ncnc2c1ncn2CCCN1CCN(Cc2ccc(C)cc2)CC1 | 9 | 28* | 10 | -11 | 0 | -16
CCOc1cc2c3c(c1)C1(C(=O)N3C(C)(C)C=C2C)C(C#N)=C(N)Oc2cc(O)ccc21 (centres undefined) | 29* | -7 | 3 | -1 | 0 | 8
Cc1ccc(Nc2nc(NCc3ccccc3)nc3ccsc23)c(C)c1 | 18 | 55* | -11 | 16 | 2 | -24
CC(=O)C1=C(O)C(=O)N(c2ccc(C)cc2)C1c1ccc([N+](=O)[O-])cc1 (centres undefined) | 14 | 1 | 15 | -6 | 16* | 12
COc1ccccc1C(CNC(=O)C1COc2ccccc2O1)N1CCCC1 (centres undefined) | -24 | 77* | 7 | -6 | 2 | -24
SMILES | CHO-K1 Ca antag | CHRM1 antagonist | M1 PAM parental | CHRM1 agonist | CHO-K1 Ca ag | CHRM1 PAM
CCNC(=O)C1(C)CCCN(Cc2cc(-c3ccccc3)n(C)n2)C1 (centres undefined) | -11 | -18 | 20 | -4 | 1 | 5
CC1Nc2ccc(C(=O)NC3CCCCC3)cc2NC1=O (centres undefined) | -14 | -15 | 7 | 1 | 2 | 9
COc1ccc([C@H]2C[C@@H](O)[C@H](n3cc(COC(=O)c4ccccc4)nn3)CN2CC2CCCCC2)cc1 | 15 | 1 | -10 | -3 | -1 | 1
CCOC(=O)C1=CCN(S(=O)(=O)c2ccccc2C)C1c1ccccc1 (centres undefined) | 26* | -1 | -7 | -10 | 1 | 7
CCNc1nc(NC(C)(C)C)nc(N2CCCCC2)n1 | -8 | 86* | 21 | -11 | 5 | -28
CC(SC1=NCCN1S(=O)(=O)c1ccccc1)c1ccccc1 (centres undefined) | -2 | -3 | -22 | -4 | -1 | 0
COc1ccccc1C1CCN(Cc2cccc(C(=O)N3CCC(O)CC3)c2)CC1 | 2 | 25 | -5 | 3 | 0 | -8
COc1ccc(-c2cc(-c3nc4ccccn4c3NCc3ccccc3)ccc2OC)cc1 | 52* | 87* | -22 | 4 | 11 | -32
CCc1nc(OCC(=O)c2ccccc2)c(C#N)c2c1COC(C)(C)C2 | 25* | 6 | -7 | -4 | 1 | -4
O=S1(=O)C[C@H](N2CC[C@@H](O)C2)[C@@H](COCc2ccccc2)N1 | 27* | 8 | -8 | -5 | 0 | -1
COc1ccc(CCN2CC(C(=O)NC3CCOCC3)CCC2=O)cc1 (centres undefined) | -24 | -8 | 18 | -3 | 3 | 7
Cc1cc(C(C)(C)C)cc(C)c1COC(=O)CN1C(=O)NC2(CCCC2)C1=O | 6 | -4 | -5 | -1 | 0 | 6
Oc1ccc(C23CCCC2C2(CCCC2)c2ccc(O)cc2O3)c(O)c1 (centres undefined) | 7 | 38* | 1 | 40* | 24* | -19
N#Cc1c(-c2ccccc2)nc(SCc2cccc(Cl)c2)[nH]c1=O | -6 | 8 | 0 | -3 | 0 | -2
CCCOC(=O)c1cccc(Nc2nc(-c3cccnc3)nc3ccccc23)c1 | 1 | 34* | 7 | -5 | 4 | -18
NNC(=O)c1ncoc1-c1ccc(Cl)cc1 | -10 | -12 | 10 | -3 | 1 | 4
CC(=O)c1ccc(NC(=O)CCn2c(=S)oc3ccccc32)cc1 | -5 | 7 | 9 | -10 | 2 | -15
CC[C@]12c3[nH]c4cc(-c5ccco5)ccc4c3CCN1C(=O)[C@@H](CC(=O)NC(C)(C)C)C[C@@H]2C(=O)N1CCN(C(=O)c2ccco2)CC1 | -12 | -18 | 13 | -5 | 0 | 8
CCOC(=O)N1CCC(NC(=O)c2cc(C(=O)Nc3ccc(S(=O)(=O)N4CCCCC4)cc3)ccc2CO)CC1 | -1 | -5 | 12 | 4 | 19* | 8
CCN1C(=O)[C@H]2[C@@H](c3ccc(OC)cc3)N[C@]3(CCCN(Cc4ccc(Br)cc4)C3=O)[C@H]2C1=O | -19 | -12 | 9 | -2 | 1 | 13

Compound activity deposited in PubChem by The Scripps Research Institute Molecular Screening Center.
